Assay results from PubChem BioAssay (NCI).
Where “and” joins values, the source holds several entries; their conditions need not be identical. Identical values can stand only once. Compounds without any hit were thinned out: in the full panel of roughly 79,000, 15% have a hit. Some structures have more than one record in an assay (separate samples or runs), and their calls can disagree. Calls of active or inactive are those of the source. Cut-off read from the data, not from the text of the source: active = growth inhibition above about 70%; inactive = the rest.

Assays:
[1] = NCI Yeast Anticancer Drug Screen. Data for the wt1 strain (AID 149);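 note: 0% = growth of vehicle-treated wt1 cultures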; details: S. cerevisiae wt1 strain (SPY 50644) growth inhibition, stronger effect = higher value
In short: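 Readout: yeast growth inhibition, normalised to vehicle controls, in the wt1 strain exposed to test compounds.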

[2] = NCI Yeast Anticancer Drug Screen. Data for the rad50EPP+ strain (AID 151);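 note: 0% = growth of vehicle-treated control cultures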; details: S. cerevisiae rad50 mutant strain, stronger effect = higher value
In short: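 Exposing the rad50EPP+ strain to each compound, growth was compared with vehicle-only cultures to give inhibition.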

[3] = NCI Yeast Anticancer Drug Screen. Data for the mgt1 strain (AID 153); details: S. cerevisiae mgt1 mutant growth inhibition, stronger effect = higher value
In short: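 Genetically defined yeast (mgt1) treated with compound; inhibition of growth expressed against vehicle-treated controls.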

[4] = NCI Yeast Anticancer Drug Screen. Data for the rad50 strain (AID 155);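 note: 0% = growth of vehicle-only cultures of the same strain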; details: S. cerevisiae rad50 strain growth inhibition, stronger effect = higher value
In short: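 Compounds were tested on a yeast strain with an engineered DNA damage repair alteration; the reported value is growth inhibition normalised to vehicle treatment.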

[5] = NCI Yeast Anticancer Drug Screen. Data for the mec2-1 strain (AID 157); details: S. cerevisiae mec2-1 strain, stronger effect = higher value
In short: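 Readout is yeast growth inhibition, normalised to vehicle-treated controls, in the mec2-1 strain exposed to compound.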

[6] = NCI Yeast Anticancer Drug Screen. Data for the rad14 strain (AID 159);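 note: 0% = growth of vehicle-treated control cultures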; details: S. cerevisiae rad14 strain growth inhibition, stronger effect = higher value
In short: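 Compound-treated yeast with a defined DNA-repair lesion; growth inhibition normalised to vehicle-treated cultures.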

[7] = NCI Yeast Anticancer Drug Screen. Data for the sgs1 mgt1 strain (AID 161);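 note: 0% = growth of cultures given vehicle only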; details: S. cerevisiae sgs1 mgt1 strain, stronger effect = higher value
In short: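 Compounds are added to genetically altered yeast, and growth is compared with cultures given vehicle alone to give percent inhibition.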

[8] = NCI Yeast Anticancer Drug Screen. Data for the CLN2oe strain (AID 163);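 note: 0% = growth of vehicle-only control cultures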; details: S. cerevisiae CLN2oe strain, stronger effect = higher value
In short: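 Values reflect how much compound exposure reduced yeast growth, referenced to vehicle-exposed cells. Assay organism is a strain with a defined genetic change affecting cell-cycle control.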

[9] = NCI Yeast Anticancer Drug Screen. Data for the cln2 rad14 strain (AID 165);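 note: 0% = growth equal to vehicle treated cultures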; details: S. cerevisiae cln2 rad14 strain, stronger effect = higher value
In short: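 Relative to vehicle controls, growth inhibition of compound-treated cln2 rad14 yeast was recorded.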

[10] = NCI Yeast Anticancer Drug Screen. Data for the bub3 strain (AID 167); details: S. cerevisiae bub3 mutant strain, stronger effect = higher value
In short: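 Growth of a checkpoint-deficient yeast mutant is measured after compound exposure. Values represent inhibition relative to vehicle.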

[11] = NCI Yeast Anticancer Drug Screen. Data for the wt2 strain (AID 169);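 note: 0% = growth of vehicle-treated yeast cultures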; details: S. cerevisiae wt2 strain growth inhibition, stronger effect = higher value
In short: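 Values express reduction in yeast growth under compound treatment, referenced to vehicle-treated cells.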

[12] = NCI Yeast Anticancer Drug Screen. Data for the mlh1 strain (AID 171);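 note: 0% = growth of vehicle-treated control cultures of the same strain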; details: S. cerevisiae mlh1 strain growth inhibition, stronger effect = higher value
In short: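 Steps: expose the defined-mutant yeast strain to compound; expose a parallel culture to vehicle; measure growth; express compound effect as inhibition relative to the vehicle culture.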

[13] = NCI Yeast Anticancer Drug Screen. Data for the sgs1 strain (AID 173);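 note: 0% = growth of vehicle-only control cultures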; details: S. cerevisiae sgs1 mutant, stronger effect = higher value
In short: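 Treat defined-mutant yeast with compound; measure growth; calculate inhibition relative to vehicle-treated cells.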

[14] = NCI Yeast Anticancer Drug Screen. Data for the mlh1 rad18 strain (AID 175); details: S. cerevisiae mlh1 rad18 strain growth inhibition, stronger effect = higher value
In short: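 Test agents were incubated with a yeast strain of defined genotype (DNA damage repair defect). Inhibition of growth was derived by comparison with vehicle-exposed cultures.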

[15] = NCI Yeast Anticancer Drug Screen. Data for the rad18 strain (AID 177); details: S. cerevisiae rad18 mutant growth inhibition, stronger effect = higher value
In short: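 A genetically defined yeast mutant impaired in DNA damage repair was treated with test compounds, then its growth was measured against cultures receiving vehicle alone.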

[16] = at 5.0 µM (retest, dose inferred, filed as 0.5)
[17] = at 50.0 µM (retest, dose inferred, filed as 5.0)

Measured: growth inhibition

c1cncc(C(Nc2cccc3cccnc23)Nc2cccc3cccnc23)c1
active: [4]; at 33.0 µM 76% | [4]; at 50.0 µM 75.8% | [4]; at 100.0 µM 81% | [14]; at 50.0 µM 77.2% | [15]; at 3.7 µM 89% | [15]; at 11.0 µM 92% | [15]; at 33.0 µM 94% | [15]; at 100.0 µM 94%
inactive: [1]; at 1.2 µM 0% | [1]; at 3.7 µM 0% | [1]; at 11.0 µM 1% | [1]; at 33.0 µM 2% | [1]; at 100.0 µM 0% | [2]; at 1.2 µM 1% | [2]; at 3.7 µM 14% | [2]; at 11.0 µM 31% | [2]; at 33.0 µM 47% | [2]; at 100.0 µM 55% | [3]; at 1.2 µM 4% | [3]; at 3.7 µM 1% | [3]; at 11.0 µM 3% | [3]; at 33.0 µM -70% | [3]; at 100.0 µM -45% | [4]; at 1.2 µM -103% | [4]; at 3.7 µM 52% | [4]; [16] 25% | [4]; at 11.0 µM 61% | [4]; [17] 44% | [5]; at 1.2 µM 2% | [5]; at 3.7 µM 1% | [5]; [16] -26% | [5]; at 11.0 µM 5% | [5]; at 33.0 µM 12% | [5]; [17] -2% | [5]; at 50.0 µM 44.8% | [5]; at 100.0 µM 15% | [6]; at 1.2 µM 0% | [6]; at 3.7 µM 9% | [6]; at 11.0 µM 15% | [6]; at 33.0 µM 25% | [6]; at 100.0 µM 47% | [7]; [16] 28% | [7]; [17] 53% | [7]; at 50.0 µM 54.4% | [8]; at 1.2 µM 6% | [8]; at 3.7 µM 3% | [8]; at 11.0 µM 3% | [8]; at 33.0 µM 3% | [8]; at 100.0 µM 2% | [9]; [16] 1% | [9]; [17] 6% | [9]; at 50.0 µM 27.9% | [10]; at 1.2 µM 1% | [10]; at 3.7 µM 4% | [10]; [16] -10% | [10]; at 11.0 µM -7% | [10]; at 33.0 µM -11% | [10]; [17] -12% | [10]; at 50.0 µM -13.8% | [10]; at 100.0 µM -8% | [11]; at 1.2 µM 0% | [11]; at 3.7 µM 9% | [11]; at 11.0 µM 0% | [11]; at 33.0 µM 2% | [11]; at 100.0 µM -1% | [12]; at 1.2 µM 3% | [12]; at 3.7 µM 1% | [12]; at 11.0 µM 1% | [12]; at 33.0 µM 4% | [12]; at 100.0 µM 2% | [13]; at 1.2 µM 11% | [13]; at 3.7 µM 39% | [13]; at 11.0 µM 59% | [13]; at 33.0 µM 64% | [13]; at 100.0 µM 62% | [14]; [16] 25% | [14]; [17] 40% | [15]; at 1.2 µM 36%

CCCCCCCCCCCCCCCCCN
47.4% (inactive) and 92.5% (active): [7]; at 50.0 µM
-6.55% (inactive) and 92% (active): [5]; at 50.0 µM
active: [1]; at 33.0 µM 90% | [1]; at 100.0 µM 94% | [2]; at 11.0 µM 82% | [2]; at 33.0 µM 97% | [2]; at 100.0 µM 96% | [3]; at 11.0 µM 86% | [3]; at 33.0 µM 97% | [3]; at 100.0 µM 96% | [4]; at 11.0 µM 85% | [4]; at 33.0 µM 97% | [4]; [17] 96% | [4]; at 100.0 µM 94% | [5]; at 11.0 µM 91% | [5]; at 33.0 µM 98% | [5]; [17] 97% | [5]; at 100.0 µM 93% | [6]; at 33.0 µM 95% | [6]; at 100.0 µM 94% | [8]; at 11.0 µM 94% | [8]; at 33.0 µM 98% | [8]; at 100.0 µM 95% | [9]; [17] 90% | [10]; at 11.0 µM 90% | [10]; at 33.0 µM 98% | [10]; [17] 97% | [10]; at 100.0 µM 95% | [11]; at 33.0 µM 90% | [11]; at 100.0 µM 96% | [12]; at 11.0 µM 90% | [12]; at 33.0 µM 97% | [12]; at 100.0 µM 94% | [13]; at 33.0 µM 97% | [13]; at 100.0 µM 96% | [14]; [17] 96% | [15]; at 100.0 µM 93%
inactive: [1]; at 1.2 µM -23% | [1]; at 3.7 µM -25% | [1]; at 11.0 µM -5% | [2]; at 1.2 µM -14% | [2]; at 3.7 µM 11% | [3]; at 1.2 µM -29% | [3]; at 3.7 µM -24% | [4]; at 1.2 µM -27% | [4]; at 3.7 µM -17% | [4]; [16] 26% | [5]; at 1.2 µM -37% | [5]; at 3.7 µM -28% | [5]; [16] 51% | [6]; at 1.2 µM -31% | [6]; at 3.7 µM -24% | [6]; at 11.0 µM 14% | [7]; [16] 7% | [7]; [17] 50% | [8]; at 1.2 µM -22% | [8]; at 3.7 µM 11% | [9]; [16] 16% | [9]; at 50.0 µM 6.8% and 37% | [10]; at 1.2 µM -10% | [10]; at 3.7 µM -4% | [10]; [16] 54% | [11]; at 1.2 µM -15% | [11]; at 3.7 µM -12% | [11]; at 11.0 µM 49% | [12]; at 1.2 µM -31% | [12]; at 3.7 µM 0% | [13]; at 1.2 µM -46% | [13]; at 3.7 µM -3% | [13]; at 11.0 µM 58% | [14]; [16] 41% | [15]; at 1.2 µM -38% | [15]; at 3.7 µM -18% | [15]; at 11.0 µM 61% | [15]; at 33.0 µM 15%
32.8% (inactive) and 90.2% (active): [10]; at 50.0 µM
3.15% (inactive) and 90.2% (active): [4]; at 50.0 µM
23.5% (inactive) and 89.9% (active): [14]; at 50.0 µM
